Results on 99 compounds are retold here after PubChem BioAssay AID652104 (National Center for Advancing Translational Sciences (NCATS), 2013).

In all, about 410,000 compounds went through this assay and about 7,200 (1.8%) were called active. About 7% were inconclusive and are not listed. Calls follow the shape of the dose curve; as a rule, active = well fitted activation curve with a large enough effect; inconclusive = small, poorly fitted or top-dose-only effect, or another doubt; inactive = no such curve, though single readings can be large or run the other way. The entries come from a sample that favours actives as a whole. Where a call stands in place of a potency, no number is given.
Potency is read from the fitted curve at half-maximal effect.

The assay is described as follows: qHTS of TDP-43 Inhibitors. Also: nearly all actives have a fitted effect of over 50% in size. The settings on record: TDP-43 expressing yeast growth rescue, BacTiter-Glo, 24 h; series mostly up to 46.1 µM. The gist of the method:
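In this qHTS, compounds that restore growth of yeast expressing TDP-43 appear as activators. Cells (OD600=0.02, galactose medium, raffinose-pregrown) are incubated with compound 24 hr at 30 deg C and growth is quantified by BacTiter-Glo.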
A general note: qHTS replaces the single test concentration by a dilution series.
Consider `CN1CCN(C(CNC(=O)c2ccccc2F)c2ccc3c(c2)OCO3)CC1` (centres undefined), for which the Potency result is “inactive”.
The same measure, in the same setting: to `O=C(CCn1ccc2cc(S(=O)(=O)N3CCCC3)ccc21)NCc1cccc(Cl)c1` belongs “inactive”.
Same read-out and setting: to `Cc1cc(-c2n[nH]c(=S)n2/N=C/C(Br)=C/c2ccccc2)n[nH]1` belongs 35.5 µM (active); to `Cc1ccc(CCNC(=O)C2CCN(c3nnc(-n4cccc4CNc4ccc(C)cc4)s3)CC2)cc1`, “inactive”; to `COc1cc(OC)cc(-c2nc3nc(C)c(CCC(=O)Nc4ccc(C)cc4)c(C)n3n2)c1`, “inactive”.
Same read-out and setting: to `O=C(COC(=O)COc1cccc(F)c1)NCC1CCCCC1` belongs “inactive”; to `CCOC(=O)c1c(SCC(=O)Nc2cccc(C)c2C)nc(=O)[nH]c1C`, “inactive”; to `Cc1cccc(Oc2c([N+](=O)[O-])c(=O)n(C)c3ccccc23)c1`, 11.2 µM (active).
As for `Cc1ccc(-c2nnc(Nc3cccc(Br)c3)c3ccccc23)cc1S(=O)(=O)NCC1CCCO1` (centres undefined), the Potency result was “inactive”.
As to `CCOCCCNC(=O)c1cc2c(=O)n3ccccc3nc2s1`, the Potency result was “inactive”.
The same measure, in the same setting: next, `CCOC(=O)c1ccc(N2C(=O)CC(N3CCN(C(=O)c4ccccc4)CC3)C2=O)cc1` (centres undefined): “inactive”.
Turning to `CCCOc1ccc(F)cc1-c1cc(C(=O)Nc2ccc(F)c(Cl)c2)[nH]n1`, the Potency was 8.91 µM (active).
With `CC(C)(C)c1ccc(S(=O)(=O)Nc2ccc(O)c(Sc3nc4ccccc4s3)c2)cc1`, the Potency entry was “inactive”.
Still for that read-out and setting: next, `COc1ccccc1-c1noc(-c2ccc(NCc3ccccc3)c([N+](=O)[O-])c2)n1`: “inactive”; `O=C(COC(=O)c1ccc(Oc2ccccc2)cc1)Nc1nnc(-c2ccccc2)o1`: 22.4 µM (active).
Turning to `O=C1C2C3C=CC(C3)C2C(=O)N1c1ncc([N+](=O)[O-])s1` (centres undefined), the Potency is 14.1 µM (active).
Still for that read-out and setting: to `Cc1cc(OCc2ccc(C(=O)Nc3ccc(C(=O)O)cc3)o2)ccc1Cl` belongs “inactive”.
Still for that read-out and setting: to `COc1cccc(CNC(=O)CSc2c3c(nc4cc(Cl)ccc24)CCCC3)c1` belongs “inactive”.
On to `CCN(CC)C(=O)CSc1nc2ccsc2c(=O)n1Cc1ccccc1Cl`, for which the Potency result is “inactive”.
Turning to `COc1cc(NC(=O)c2noc3c2CSc2ccccc2-3)cc(OC)c1OC`, the Potency entry is “inactive”.
The same measure, in the same setting: to `CN(C)NC(=O)c1csnc1-c1c(Cl)cccc1Cl` belongs “inactive”; to `Cc1ccc(Cl)cc1NC(=O)CCC(=O)N1CC(C)Sc2ccccc21` (centres undefined), 25.1 µM (active).
For the compound `S=c1[nH]nc(NCCc2ccccc2)s1`, the growth rescue (activation) is -8.25% [at 0.397 µM] (inactive).
On to `Cc1cc(C)cc(NC(=O)Cn2nc(N3CCN(c4ccccc4)CC3)ccc2=O)c1`, for which the Potency entry was “inactive”.
On the same count and under the same terms, to `Cc1cc(C)cc(OC(C)C(=O)Nc2nc3c(s2)CCCC3)c1` (centres undefined) belongs “inactive”; to `COc1cccc(C(=O)NCC(=O)OCc2cc(=O)n3ccsc3n2)c1`, “inactive”; to `Cc1ccc(C(=O)O/N=C(\N)c2ccccn2)cc1Cl`, 7.08 µM (active).
With `Cc1cc(C)c2oc(C(=O)Nc3ccc(S(=O)(=O)N4CCCCCC4)cc3)cc(=O)c2c1`, the Potency result is “inactive”.
On to `COc1ccc(-c2ccc(CCC(=O)O)n2-c2ccc(O)cc2)cc1`, for which the growth rescue (activation) was -16.9% [at 9.22 µM] (inactive).
On to `CCOC(=O)c1ccc(NC(=O)CSc2nc3c([nH]c4ccccc43)c(=O)n2C)cc1`, for which the Potency result is “inactive”.
The same measure, in the same setting: to `CC(Nc1ccc([N+](=O)[O-])cc1[N+](=O)[O-])c1ccccc1` (centres undefined) belongs 12.6 µM (active).
Regarding `COc1ccc(-c2onc(C)c2C)cc1S(=O)(=O)NCc1cccs1`, the Potency entry is “inactive”.
Still for that read-out and setting: next, `CCOc1ccc(NC(=O)c2ccc(CSc3nnnn3C)cc2)cc1`: “inactive”; `Cc1ccc(-c2nn(CCC(=O)Nc3ccc(Cl)c(Cl)c3)c(=O)c3ccccc23)cc1`: “inactive”; `CCN1CCN(c2ncnc3c2cnn3-c2ccc(C)c(C)c2)CC1`: “inactive”.
On the same count and under the same terms, next, `CSc1nc(-c2ccc(F)cc2)nc2c1Cc1c(CO)cnc(C)c1O2`: “inactive”; `Cc1cccc(OCCSc2nc3ccccc3n2CC(=O)N2CCCCC2)c1C`: 35.5 µM (active); `COc1ccc(NC(=O)C2Cc3c(-c4cccc(NC(C)=O)c4)ccnc3O2)cc1OC` (centres undefined): “inactive”.
Same read-out and setting: next, `COc1ccc(Cn2ccnc2SCC(=O)NCc2ccco2)cc1`: “inactive”; `COc1ccc(S(=O)(=O)c2cn(C)c3cc(N4CCCCC4)c(F)cc3c2=O)cc1`: “inactive”.
Turning to `Cc1ccc(C(=O)OCc2nc(N)nc(Nc3ccccc3C)n2)cc1`, the Potency was 12.6 µM (active).
In the case of `Cc1nc(NC(=O)C2CCCCC2)sc1C`, the Potency was 12.6 µM (active).
Still for that read-out and setting: to `COc1cccc(N2CCN(C3CC(=O)N(c4ccc(Cl)cc4)C3=O)CC2)c1` (centres undefined) belongs “inactive”.
The same measure, in the same setting: to `COc1ccc(CC(=O)N2CC(=O)Nc3ccc(Br)cc3C2c2ccc(F)cc2)cc1OC` (centres undefined) belongs “inactive”; to `Cc1ccc(C)c(NC(=O)Cn2ccn(-c3ccc(F)cc3)c(=O)c2=O)c1`, “inactive”.
For the compound `CC(NC(=O)COc1ccccc1)C(=O)NC1=NCCS1` (centres undefined), the Potency result was “inactive”.
Still for that read-out and setting: to `Cc1ccc(NC(=O)COc2ccc(-n3ccnc3)cc2)cc1Cl` belongs “inactive”; to `COc1ccccc1Nc1c2c(nc3ccc(NC(=O)/C=C/c4cc(OC)c(OC)c(OC)c4)cc13)CCCC2`, “inactive”; to `COc1ccc(-c2cc(C(F)(F)F)nc(S(C)(=O)=O)n2)cc1OC`, 10 µM (active).
On the same count and under the same terms, to `COC(=O)c1c(NC(=O)c2cc(=O)c3c(C)cc(C)cc3o2)sc2c1CCCC2` belongs “inactive”; to `COc1ccc(-c2cc(-c3nc(-c4cc(OC)c(OC)c(OC)c4)no3)[nH]n2)c(OC)c1`, “inactive”.
Regarding `Cc1ccc(CNC(=O)c2c(O)nc3c(C)cccn3c2=O)cc1`, the Potency result is “inactive”.
On the same count and under the same terms, to `COc1ccc(-c2cc(C(=O)NCc3cc(OC)c(OC)c(OC)c3)[nH]n2)cc1` belongs “inactive”.
The same measure, in the same setting: to `Cc1cc2c(cc1C)C(c1cccc(OC(C)C)c1)CC(=O)N2` (centres undefined) belongs “inactive”; to `Cc1ccc(Nc2c(-c3ccc(Cl)cc3)nc3sccn23)c(C)c1`, 25.1 µM (active); to `COc1ccc(-c2nc(CN3CCC(C(=O)NCCN(CC(C)C)CC(C)C)CC3)c(C)o2)cc1OC`, “inactive”.
On the same count and under the same terms, to `CCn1c2c(c(=O)n3ncc(C(=O)N4CCN(c5ccccc5)CC4)c13)CN(Cc1ccc(OC)cc1)CC2` belongs “inactive”; to `CC(=O)N1CCCc2cc(S(=O)(=O)N3CCC(C(=O)NC4CCCCC4)CC3)ccc21`, “inactive”.
`CC(=O)Nc1ccc2nc(SCCOc3cc(C)cc(C)c3)sc2c1`: the Potency entry is “inactive”.
On the same count and under the same terms, to `O=C(Nc1ccc2c(c1)OCO2)c1sc2cc(Cl)ccc2c1Cl` belongs “inactive”.
As for `CCc1cccc(C)c1Nc1c(-c2ccc(N(C)C)cc2)nc2ncccn12`, the Potency entry was “inactive”.
Still for that read-out and setting: next, `O=C(NCC(c1ccc(Cl)cc1)N1CCOCC1)c1ccccc1F` (centres undefined): “inactive”; `CC(C)CC(=O)NCC(c1ccc2c(c1)OCO2)N1CCN(c2ccc(F)cc2)CC1` (centres undefined): “inactive”; `CCCCOc1ccc(NC(=O)c2cc3c(n(-c4ccc(Cl)cc4)c2=O)CCCC3=O)cc1`: “inactive”.
On the same count and under the same terms, next, `CNC(=O)c1nnc(Cc2ccc(Cl)cc2)o1`: “inactive”.
Same read-out and setting: next, `Cc1cccc(N2CCN(C(=O)c3ccc(Nc4nc5ccccc5n5nnnc45)cc3)CC2)c1C`: “inactive”; `Cc1c(-c2nc(-c3ccc4c(c3)OCO4)no2)nnn1-c1ccc(Br)cc1F`: “inactive”; `COc1ccc(-c2nc(CCNC(=O)c3ccc(Br)o3)cs2)cc1`: 12.6 µM (active).
Take `CCN(CCn1cccn1)Cc1cn[nH]c1-c1ccc(OC)cc1F`: the Potency result was “inactive”.
On the same count and under the same terms, to `O=C(Nc1cccc(-c2nc3ccccc3o2)c1)c1cccc(Br)c1` belongs “inactive”; to `COc1ccc(N2CCN(S(=O)(=O)CCNC(=O)C34CC5CC(CC(C5)C3)C4)CC2)cc1`, 20 µM (active).
On the same count and under the same terms, to `CC1CN(C(=O)N2CCC(C(=O)NCc3ccco3)CC2)c2cc(Cl)ccc2O1` (centres undefined) belongs “inactive”.
The same measure, in the same setting: to `O=C(NCCCN1CCN(c2cccc(Cl)c2)CC1)c1nnc(Cc2ccc(F)cc2Cl)o1` belongs “inactive”.
Regarding `O=C1[C@@H]2C(c3cccnc3)=NO[C@@H]2C(=O)N1c1ccc(Cl)cc1Cl`, the Potency was 35.5 µM (active).
Same read-out and setting: next, `COc1cccc(C(c2c(O)cc(C)n(Cc3ccco3)c2=O)N2CCN(c3ccccc3)CC2)c1` (centres undefined): “inactive”.
Turning to `COc1ccc(CCn2cc3c(c2-c2ccc(Br)cc2)c(=O)n(C)c(=O)n3C)cc1OC`, the Potency result was “inactive”.
On the same count and under the same terms, next, `CCc1ccc(NC(=O)CCS(=O)(=O)c2cc3c(cc2Cl)NC(=O)CO3)cc1`: “inactive”; `CCCCc1c(-c2ccc(Br)cc2)ncn1CCc1ccccc1OC`: “inactive”; `CCCC12CN3CC(CCC)(CN(C1)C3c1c[nH]c3ccc(OC)cc13)C2=O` (centres undefined): “inactive”.
The same measure, in the same setting: to `COc1cccc(C(O)c2ncc(-c3ccc4ccccc4c3)[nH]2)c1` (centres undefined) belongs “inactive”.
With `Cn1nnnc1SCCCNCc1cccc(OCc2ccc(Cl)cc2)c1`, the Potency result was “inactive”.
On the same count and under the same terms, next, `Cc1cc(C=O)c(C)n1-c1ccc(NC2CCCCC2)c([N+](=O)[O-])c1`: 35.5 µM (active); `CCSc1ncc(Cl)c(C(=O)Nc2c(C(=O)c3ccccc3)oc3ccccc23)n1`: “inactive”; `CC(C)(C)Nc1c(-c2cccs2)nc2ccccn12`: “inactive”.
The same measure, in the same setting: to `CCc1ccc(C2CC(=O)c3c([nH]c(C(=O)OCc4ccc(C)cc4)c3C)C2)cc1` (centres undefined) belongs “inactive”.
Still for that read-out and setting: next, `O=C(NNc1nc(N2CCCC2)nc(N2CCCC2)n1)c1ccccc1`: “inactive”.
In the case of `CCOC(=O)c1c(C)oc2ccc(N(C(=O)c3ccncc3)S(=O)(=O)c3ccc(CC)cc3)cc12`, the Potency entry is “inactive”.
Same read-out and setting: to `COc1ccc(CNC(=O)c2ccc(-c3cccnc3)c3ccoc23)cc1OC` belongs “inactive”; to `COc1ccc(-c2cc(C(=O)N(C)Cc3ccccc3)c3ccccc3n2)cc1`, 14.1 µM (active).
Same read-out and setting: next, `CCOC(=O)c1cccc(NS(=O)(=O)c2cc(-c3cnc(C)o3)ccc2OC)c1`: “inactive”; `COc1ccc(Cl)cc1-c1cc(C(=O)Nc2cc(OC)c(OC)c(OC)c2)[nH]n1`: “inactive”.
Still for that read-out and setting: to `O=C(NNC1CC(=O)N(c2cccc(Cl)c2)C1=O)c1cccnc1` (centres undefined) belongs “inactive”; to `CCc1ccc(NC(=O)CN2CCSc3ccc(S(=O)(=O)N4CCCC4)cc32)cc1`, “inactive”; to `CCn1c(=O)c(=O)n(CC)c2cc(N3CCCCC3)c(NC(=O)c3cccc(F)c3)cc21`, “inactive”.
For the compound `C=CCN1C(=O)C(O)(CC(=O)c2ccc(Cl)cc2)c2ccccc21` (centres undefined), the Potency result was “inactive”.
Same read-out and setting: next, `COc1ccc(-c2cc(C(F)(F)F)n3nc(-c4ccccc4)cc3n2)cc1OC`: “inactive”; `CC1CCN(C(=O)c2ccc(S(=O)(=O)Cc3cc(F)ccc3F)c([N+](=O)[O-])c2)CC1`: 11.2 µM (active); `COc1ccc(NC(=O)NC(C)c2c(-n3cccc3)sc(C)c2C)cc1OC` (centres undefined): “inactive”.
Same read-out and setting: next, `COc1ccc(Cl)cc1NC(=O)CSc1nc(=O)[nH]c2c1CCCC2`: “inactive”.
